Screening results from PubChem.
An excerpt weighted towards active compounds, which were near 21% of everything screened.
Pf growth 48h = P. falciparum growth inhibition at 48 hours (one generation); P. falciparum luciferase growth in erythrocytes, 48 h; Potency, µM (series often up to 28.7 µM), inactives show top-dose activity change, negative = inhibition, actives largely listed as inhibitors; hit rate 5.9% among 310,000; also: potency is read from the fitted curve at half-maximal effect; % is scaled to controls: 0 for no effect and ±100 for the full control effect
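Growth was read as firefly luciferase luminescence after a 48 h, 37 C, 5% CO2 exposure of compounds to reporter-bearing P. falciparum cultures (0.1% parasitemia, 2% hematocrit final) in Albumax-supplemented RPMI 1640.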
Pf growth 96h = P. falciparum growth inhibition at 96 hours; AID 504834; P. falciparum luciferase reporter growth, 96 h; hit rate 6.9% among 320,000; Potency, µM (highest dose often 28.7 µM), inactives show top-dose activity change, negative = inhibition, most hits filed as inhibitors; also: potency is read from the fitted curve at half-maximal effect; % is scaled to controls: 0 for no effect and ±100 for the full control effect
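Two parasite generations (96 h, 37 C, 5% CO2) of compound exposure in infected erythrocytes (0.05% parasitemia, 2% hematocrit). Luciferase-reporter P. falciparum; decreased luminescence indicates inhibited growth, aimed at apicoplast-acting delayed death.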
Shiga toxin inh = Shiga toxin inhibition | inhibition, % at 38.7 µM | hit rate 9.2% among 290,000 | Vero cells, Shiga toxin protein synthesis inhibition reporter | AID 2315; in the data active = inhibition mostly above about 28%, no sharp cut-off; inactive = mostly below about 43%; also: 0% is about no effect
HCV inh = HCV inhibition; Huh7.5.1 HCVcc-Cre infection, luciferase reporter, 44 h; Potency, µM (highest dose often 41.8 µM), inactives show top-dose activity change, negative = inhibition, most hits filed as inhibitors; hit rate 3.4% among 340,000; AID 651820; also: potency is read from the fitted curve at half-maximal effect; % is scaled to controls: 0 for no effect and ±100 for the full control effect
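Reporter virus HCVcc-Cre (~0.5 moi) infects cells exposed to compound; seeding density 1,000 cells/well with 4 h settling beforehand. Luminescence, 15 sec read, taken 44 h post-infection following a 15 min RT substrate incubation.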
CHX counter = affects cycloheximide protein synthesis inhibition readout, counter-screen; hit rate 12% among 300,000; cell reporter, cycloheximide protein synthesis inhibition counterscreen; max response, %; in the data active = max response mostly above about 13%, no sharp cut-off; inactive = mostly below about 14%; also: read at 38.3 µM for the half of the compounds with a filed dose; 0% is about no effect
AMA1-RON2 inh = inhibitors of Plasmodium falciparum AMA1-RON2 interaction | AlphaScreen AMA1-biotinylated RON2 peptide binding | hit rate 0.2% among 360,000 | Potency, µM (titrated, usually from 58.2 µM), for inactives: at the highest dose activity change, negative = inhibition, hits mostly inhibitors | AID 720542;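 also: potency is read from the fitted curve at half-maximal effect; 0% = vehicle wells and -100% = peptide control; nearly all actives have a fitted effect of over 45% in size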
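AMA1 (3D7) with his tag at 25 nM final met compounds first, then biotinylated RON2 peptide at 25 nM; detection used donor plus acceptor beads, 10 µg/mL apiece, read by AlphaScreen after 30 min at room temperature.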
* marks the source's active call; other numbers are inactive results; ? = inconclusive; . = not tested or not shown; + = active, no number; [ ] = another dose, or the depositor's remark. Unless noted, calls follow the shape of the dose curve; as a rule, active = well fitted curve in the direction sought with a large enough effect; inconclusive = small, poorly fitted or top-dose-only effect, or another doubt; inactive = no such curve, though single readings can be large; an effect the other way counts as inactive or inconclusive.

SMILES	Pf growth 48h	Pf growth 96h	Shiga toxin inh	HCV inh	CHX counter	AMA1-RON2 inh
CN(C1CCCCC1)S(=O)(=O)c1ccc(C(=O)O)cc1	.	12µM*	22	2%	-1	0%
O=C(Nc1ccc2c(c1)nc1n2CCOC1)c1ccco1	144%	72%[5.75 µM]	73*	0%	33*	18%
Cn1cc(-c2coc3c(C(=O)NCc4cccs4)cccc23)cn1	.	.	.	.	.	-6%
Cc1cc(/C=N/O)c(C)n1-c1ccccc1	?	6%	1	-1%	9	8%
CN(C)c1ccc(Cc2cc3c(O)ccc(O)c3cc(Cc3ccc(N(C)C)cc3)c2=O)cc1	.	.	.	11µM*	.	11µM*
Cc1ccc(-n2c(Cc3cccn3C)nnc2SCC(N)=O)cc1	-1%	17%	-9	20%	-1	2%
CC1CN(C(=O)COC(=O)Cc2ccc(Cl)cc2)CC(C)O1 (stereo not given)	?	26%	.	10%	.	10%
CC(=O)c1c(C)[nH]c(C(=O)OCc2csc(CC(=O)Nc3ccccc3C)n2)c1C	.	.	.	4.5µM*	.	-4%
Cc1ccc(C(=O)ONC(=O)c2ccc(Cl)cc2)cc1[N+](=O)[O-]	-3%	23%	34*	12%	21*	0%
Cc1cc(CNC(=O)COc2ccccc2F)c2ccccc2n1	96%	36%	87*	25µM*	37*	-6%
COCCSc1ncnc2c1oc1nc3c(cc12)COC(C)(C)C3	6%	-1%	30	-25%	23*	-5%
CN(C)c1nc(OCCNC(=O)COc2ccc(Cl)cc2Cl)nc(N(C)C)n1	.	?	51	?	8	-10%
CC1=Nc2ccccc2N=C(N)C1c1ccccc1 (stereo not given)	62%	12%	67*	17%	40*	-8%
O=C(Cc1ccccc1)c1nc2ccccc2s1	?	?	131*	8%	74*	-3%
O=C(CC[C@H]1O[C@@H](n2ccc(=O)[nH]c2=O)[C@H](O)[C@@H]1O)N[C@@H](Cc1ccccc1)C(=O)NCc1ccccc1	.	.	.	.	.	6%
c1ccc(Nc2ncnc3sc4c(c23)CCC4)cc1	5%	1%	-11	?	1	10%
CCOc1ccc(NC(=O)Cn2nnc(C(=O)NCc3ccc4c(c3)OCO4)c2N)cc1	21%	0%	-3	-6%	2	-11%
O=C(Cn1nnc2c(cnn2-c2ccc(F)cc2)c1=O)c1ccccc1F	0%	34%	19	12%	9	-8%
COc1cccc(C2=NO[C@@H]3C(=O)N(Cc4ccccc4)C(=O)[C@H]23)c1OC	15%	-4%	27	10%	4	4%
Cc1ccc2[nH]c(C(=O)NN=C3CCCCC3)c(-c3ccccc3)c2c1	?	9.3µM*	11	0%	-1	67%
O=c1ccn(C2CCCO2)c(=O)[nH]1 (stereo not given)	.	.	.	14%	.	17%
COC(=O)c1ccc(-c2nc3ccccc3[nH]2)cc1	56%	56%	+	-5%	63*	-2%
CCCCCCCCN1C(=O)[C@H](CC(=O)N2CCN(C(=O)c3ccco3)CC2)C[C@@]2(C(=O)OC)CCCCC=C12	.	.	.	.	.	-19%
O=C1c2ccccc2C(=O)C1c1ccc(Br)cc1	?	15µM*	88*	5%	19*	13%
COc1ccccc1NS(=O)(=O)c1cc(NC(=O)c2[nH]c(C)c(C(C)=O)c2C)ccc1N1CCOCC1	7.4µM*	?	-8	?	-5	-10%
SMILES	Pf growth 48h	Pf growth 96h	Shiga toxin inh	HCV inh	CHX counter	AMA1-RON2 inh
CCN(CC)c1ncnc2scc(C3COc4ccccc4O3)c12 (stereo not given)	8.3µM*	-19%	1	11µM*	-2	-22%
CCN1CCN(c2nc(SC)nc3sc4c(c23)CC(C)(C)OC4)CC1	1.7µM*	28%	9	-24%	-1	-9%
COc1ccccc1NS(=O)(=O)c1cc(NC(=O)c2ccc(=O)[nH]c2)ccc1N1CCOCC1	?	12µM*	-9	?	-6	-5%[2.32 µM]
Cc1cc2oc(=O)cc(CN3CCC(C)CC3)c2cc1C	?	?	24	-28%	20*	-12%
CNC(=S)NCCCCc1cnc[nH]1	.	.	-7	.	-1	.
O=C(Nc1cccnc1)c1cc(-c2ccc(F)cc2)on1	414%	?	92*	20%	53*	-2%
COc1ccc2c(-c3ccccc3)cc(N3CCOCC3)nc2c1	?	.	-5	13µM*	0	61%
CCC(=O)Nc1ccc(-c2cc(-c3ccccc3)nc(-c3ccc(NC(=O)CC)cc3)n2)cc1	?	13µM*	9	?	-1	9%
CN(Cc1ccccc1)C(=O)C1CCN(S(=O)(=O)c2ccc(-n3cnnn3)cc2)CC1	0%	6%	3	0%	-5	9%
CCC(CCNC(=O)c1ccccc1)(CCNC(=O)c1ccccc1)[N+](=O)[O-]	.	.	.	9%	.	-7%
Cc1cc(Cl)nc(SCC(=O)c2ccccc2)n1	-6%	36%	81*	-2%	45*	5%
c1ccc(-c2nc3nc4ccccc4nc3n2Cc2ccco2)cc1	-35%	-3%	137*	-17%	82*	-14%
CCN(CC)C(=O)[C@H]1C[C@H](CC(=O)NCCCn2ccnc2)C(=O)N2CCc3c([nH]c4cc(CCC(=O)N(C)C)ccc34)[C@]12C	.	.	.	0%	.	1%
Cc1cccc(OCC(O)CN2CC2)c1 (stereo not given)	.	.	.	.	.	101%
CN1CC(c2ccccc2)C(c2ccc(Cl)cc2)=N1 (stereo not given)	?	?	-7	5%	3	?
Nc1ccc2c(c1)C(=O)c1cc(N)c(Cl)cc1-2	.	.	.	25µM*	.	-11%
Cc1cc(NC(=O)CCSc2nc(-c3ccco3)cc(C(F)(F)F)n2)no1	-24%	.	-24	?	-3	-14%
COc1ccccc1Cn1c(=S)[nH]c2cc(C(=O)N3CCCC(C)C3)ccc2c1=O (stereo not given)	.	.	.	.	.	128%
Cc1cccc(NC(=S)NC(=O)/C=C/c2ccco2)c1	11%	14%	32	-8%	10	14%
Cc1nc(-c2ccccc2)nc2[nH]c(=O)n(-c3ccccc3)c(=O)c12	39%	.	54*	10%	31*	-4%
O=[N+]([O-])c1cnc(Nc2ccc(Cl)cn2)c([N+](=O)[O-])c1	104%	32%	19	11µM*	1	-20%
CC(C)[C@H](NC(=O)c1ccc(Cl)cc1Cl)C(=O)NNC(=O)c1ccco1	.	.	.	4%	.	27%
Cc1nn(-c2ccc(Cl)cn2)c2c1C(=O)CC(C)(C)C2Br (stereo not given)	.	.	.	?	.	-10%
COC(=O)C/C=C/[C@@H](C)[C@@H](/C=N/OC[C@H]1O[C@H](c2ccccc2)C=C[C@@H]1Oc1ccc(OC)cc1)NS(=O)(=O)c1ccc(C)cc1	12µM*	7.4µM*	-9	1%[8.37 µM]	-2	.
Cc1ccc(NC(=O)CSc2nnc(Cc3cccn3C)n2-c2ccc(F)cc2)cc1	?	?	-15	-29%	7	2%
CCCCCN(C(=O)CCC(=O)OCC(=O)N1CCCC(C)C1)c1c(N)n(CCCC)c(=O)[nH]c1=O (stereo not given)	-4%	30%	31	-28%	-1	?
CN1OC[C@@H]2CN(C(=S)NCCc3ccccc3)[C@H](c3ccc(-n4ccnc4)cc3)C[C@@H]21	.	.	.	.	.	-12%
Cc1oc2ccccc2c1-c1cn2c(n1)SCC2	4%	?	24	9%	11*	34%
